Giardia FBPA inh – Giardia lamblia aldolase inhibition | A8B2U2 | purified Giardia FBPA | Potency, µM (highest dose often 59.6 µM), most hits filed as inhibitors | hit rate 0.71% among 290,000; also: nearly all actives have a fitted effect of over 55% in size
Target sequence (A8B2U2 whole entry, looked up): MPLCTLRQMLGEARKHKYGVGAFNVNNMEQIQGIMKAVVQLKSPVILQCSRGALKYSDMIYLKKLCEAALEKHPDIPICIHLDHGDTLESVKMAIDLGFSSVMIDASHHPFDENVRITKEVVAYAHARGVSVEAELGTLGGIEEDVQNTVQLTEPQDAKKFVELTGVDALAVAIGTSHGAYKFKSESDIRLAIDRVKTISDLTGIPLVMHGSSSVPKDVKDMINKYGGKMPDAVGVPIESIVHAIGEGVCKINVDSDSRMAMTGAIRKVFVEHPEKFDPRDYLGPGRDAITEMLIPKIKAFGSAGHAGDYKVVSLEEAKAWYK
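Giardia FBPA (40 nM reagent) was preincubated 10 min at RT with compound (up to 57.5 uM final), then substrate plus GAPDH/TPI/NAD/arsenate coupling system with diaphorase/resazurin was added; resorufin fluorescence (525/598 nm) was read after 20 min.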
Pf growth 48h – inhibits P. falciparum growth in the first generation, 48 h; hit rate 5.9% among 310,000; P. falciparum luciferase growth in erythrocytes, 48 h; AID 504832; Potency, µM (top dose mostly 28.7 µM), usual class: inhibitors
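Read-out is firefly luciferase luminescence from an integrated reporter in P. falciparum, so falling signal marks reduced parasite growth. Infected erythrocytes were at 2% hematocrit and 0.1% parasitemia (final) in Albumax-supplemented RPMI 1640.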
NS1 function inh – inhibitors of influenza NS1 protein function | AID 2326 | Potency, µM (series often up to 46.1 µM) | hit rate 0.4% among 270,000; calls by dose curve; also: actives are rising curves; nearly all actives have a fitted effect of over 50% in size
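Growth recovery, yeast-based: influenza A NS1 expressed in S. cerevisiae causes slow growth, and suppressors are detected by OD600. The parent strain without NS1 is used as positive control.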
Shiga inhibitor – blocks Shiga toxin action in Vero cells; inhibition, % at 38.7 µM; Vero cells, Shiga toxin protein synthesis inhibition reporter; hit rate 9.2% among 290,000; in the data active = inhibition mostly above about 28%, no sharp cut-off; inactive = mostly below about 43%
Pf growth 96h – inhibits malaria parasite growth, 96 h; P. falciparum luciferase reporter growth, 96 h; hit rate 6.9% among 320,000; AID 504834; Potency, µM (titrated, usually from 28.7 µM), usual class: inhibitors
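Infected RBCs, 2% Hct / 0.05% parasitemia final; luciferase-reporter P. falciparum; cpd 96 h, 37 C, 5% CO2; luciferase detection reagent; luminescence.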
Cycloheximide cs – counter-screen for Shiga toxin inhibitors: cycloheximide protein synthesis inhibition; hit rate 12% among 300,000; cell reporter, cycloheximide protein synthesis inhibition counterscreen; max response, %; AID 2314; in the data active = max response mostly above about 13%, no sharp cut-off; inactive = mostly below about 14%; also: read at 38.3 µM for the half of the compounds with a filed dose
Hits are given with their value; i = inactive; ? = inconclusive; nt = not tested or not shown; [ ] = dose if it differs, or a comment. Hits are enriched below; roughly 21% of the tested compounds scored in any of these assays. Unless noted, calls follow the shape of the dose curve; as a rule, active = well fitted curve in the direction sought with a large enough effect; inconclusive = small, poorly fitted or top-dose-only effect, or another doubt; inactive = no such curve, though single readings can be large; an effect the other way counts as inactive or inconclusive.

SMILES | Giardia FBPA inh | Pf growth 48h | NS1 function inh | Shiga inhibitor | Pf growth 96h | Cycloheximide cs
O=C(O)c1ccc2c(c1)C(=O)N(NC(=O)c1ccccc1)C2=O | i | i | i | 61 | i | 31
CCSc1nnc(-c2ccncc2)o1 | nt | i | i | i | i | i
O=C(NCc1ccccc1)c1nc2ccccc2s1 | i | ? | nt | i | i | 23
Cc1nc(SCC(=O)N(C)C2CCS(=O)(=O)C2)c(C#N)c(C)c1C (stereo unspecified) | nt | i | nt | nt | i | nt
O=C(NCCCO)c1cc2c([nH]c3ccccc32)c(-c2ccccc2)n1 | i | ? | i | i | 5.86µM | i
Cc1ccccc1NC(=S)NC(C)CCc1ccccc1 (stereo unspecified) | i | ? | i | i | 13µM | i
COc1ccc(C2CC(c3ccc(Br)cc3)=NN2C(=S)Nc2ccccc2)cc1 (stereo unspecified) | i | i | nt | 43 | i[5.75 µM] | 21
O=C(CNS(=O)(=O)c1cccc(Br)c1)NCC1CCCCC1 | nt | i | i | i | i | i
COc1ccc(C2=NN(C)C(=NCc3ccccc3)SC2)cc1 | i | i | i | 38 | i | i
CN1CCC(N(C)C(=O)c2cc(-c3ccccc3Cl)nc3ccccc23)CC1 | nt | i | nt | nt | ? | nt
Cc1c(CCC(=O)O)c(=O)oc2cc3occ(C(C)(C)C)c3cc12 | i | i | i | i | 1.04µM | i
Cc1cc(C)cc(N(CCC#N)C(=O)COC(=O)c2nc3nc(C)cc(C)n3n2)c1 | nt | i | nt | nt | i | nt
Cc1ccc(S(=O)(=O)Nc2ccc3c(c2)OCCO3)c(C)c1NS(C)(=O)=O | i | i | i | i | ? | i
CC(=O)C1=C(c2ccccc2)N(C(C)=O)n2c(C)nnc2S1 | i | 2.33µM | i | i | i | i
CCCCn1c(=N)n(CC(=O)c2ccco2)c2ccccc21 | i | i | i | i | i | i
COC(=O)c1ccc(C(=O)Nc2ccc(C(C)C)cc2N)cc1 | i | i | nt | 69.5 | i | 32.1
CC(=O)c1cccc(CN2CCCC(CCC(=O)NCc3ccc(F)c(F)c3)C2)c1 (stereo unspecified) | i | ? | i | i | ? | i
CC(C)c1nnc(NC(=O)C2CCN(C(=O)c3ccco3)CC2)s1 | i | ? | i | 40.4 | i | 21.0
O=C(c1cc(-c2cccs2)on1)N1CCOCC1 | i | i | i | 104 | ? | 37
CC1(C)Cc2c(sc3c2c(=N)n(Cc2ccco2)c(=O)n3CC(=O)Nc2ccccc2)CO1 | i | ? | nt | i | i | i
CC1CCN(C(=O)C(=O)c2cn(CC(=O)N3CCCCCC3)c3ccccc23)CC1 | nt | ? | i | i | ? | i
COc1cccc(OC)c1C(=O)Nc1nnc(-c2cccs2)s1 | i | i | i | i | i | i
O=C(c1cccc(S(=O)(=O)N2CCc3ccccc3C2)c1)N1CCN(c2ccc(O)cc2)CC1 | i | ? | ? | i | ? | i
COc1ccc(OC(=O)/C=C/c2ccc([N+](=O)[O-])cc2)cc1 | i | ? | i | i | i | i
CC1CC2(C)Oc3ccccc3CC2C(C)C1CNCCCN(C)C (stereo unspecified) | i | ? | nt | i | ? | i
SMILES | Giardia FBPA inh | Pf growth 48h | NS1 function inh | Shiga inhibitor | Pf growth 96h | Cycloheximide cs
O=C1CC2(CCCC2)C(=O)N1c1ccc(S(=O)(=O)NCC2CC2)cc1Cl | i | i | i | i | i | i
COc1ccccc1NC(=O)CCc1nc2ccccc2s1 | i | i | i | i | i | 15
COc1ccc(/C=C(/NC(=O)c2cccs2)C(=O)NC(C)(C)C)cc1OC | i | i | i | nt | 9.28µM | i
CN(C)N1C(N)=C(C#N)C(c2ccccc2F)C2=C1CC(C)(C)CC2=O (stereo unspecified) | i | ? | i | i | i | i
O=C(COC(=O)/C=C/c1ccccc1)Nc1cccnc1Cl | nt | i | nt | nt | i | nt
Nn1cnnc1SCC(=O)Nc1ccc2c(c1)OCCO2 | i | i | i | i | i | 12
COc1ccc(-c2cc(C(=O)NCc3cccnc3)no2)cc1 | i | i | i | 73 | ? | 43
O=C(NC1CCCC1)c1ccc(CSCc2ccccc2F)o1 | i | nt | i | i | ? | 31
Cn1c(=O)c2c(nc(CN3CCN(C(=O)c4ccco4)CC3)n2CCCc2ccccc2)n(C)c1=O | i | nt | i | i | 7.4µM | i

Screening results as filed in PubChem BioAssay.
